Only a selection was taken, and hits are over-represented in it overall.
12-LOX inh – Primary qHTS assay for inhibitors of human arachidonate 12S-lipoxygenase (ALOX12): Round 2; Potency, µM (titrated, usually from 108 µM), inactives show top-dose activity change, negative = inhibition, most hits filed as inhibitors; purified 12hLO, xylenol orange hydroperoxide absorbance; Polyunsaturated fatty acid lipoxygenase ALOX12 (Homo sapiens), P18054; 580,000 compounds, 1.1% hits; note: potency is the fitted concentration of half-maximal effect
Target sequence (P18054 whole entry, looked up): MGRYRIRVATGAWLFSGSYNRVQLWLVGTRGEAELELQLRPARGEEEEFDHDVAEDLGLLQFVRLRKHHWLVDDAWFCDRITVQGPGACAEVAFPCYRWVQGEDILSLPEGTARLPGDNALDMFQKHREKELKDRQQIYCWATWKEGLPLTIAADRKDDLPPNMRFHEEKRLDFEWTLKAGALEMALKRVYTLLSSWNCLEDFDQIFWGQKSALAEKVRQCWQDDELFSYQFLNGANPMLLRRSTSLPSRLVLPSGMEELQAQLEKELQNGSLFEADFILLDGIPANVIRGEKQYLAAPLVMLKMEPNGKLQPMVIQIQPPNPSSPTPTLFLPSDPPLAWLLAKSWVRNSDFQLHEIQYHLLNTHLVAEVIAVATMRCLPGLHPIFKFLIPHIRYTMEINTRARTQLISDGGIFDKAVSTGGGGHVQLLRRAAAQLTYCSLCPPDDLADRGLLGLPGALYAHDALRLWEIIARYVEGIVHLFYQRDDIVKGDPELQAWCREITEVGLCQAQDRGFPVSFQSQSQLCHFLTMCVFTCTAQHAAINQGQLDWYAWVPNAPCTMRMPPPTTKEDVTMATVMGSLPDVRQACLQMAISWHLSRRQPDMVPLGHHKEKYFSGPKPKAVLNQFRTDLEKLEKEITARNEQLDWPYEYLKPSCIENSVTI
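Purified human 12hLO at 150 nM in 25 mM Hepes, 0.01% Triton X-100, pH 7.0, preincubated 15 min at room temperature with compound. Reaction started with 40 uM arachidonic acid, 30 min at room temperature. Hydroperoxide measured by Fe-xylenol orange, 573/405 nm absorbance ratio.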
DT40 TDP1 no CPT – qHTS for Inhibitors of human tyrosyl-DNA phosphodiesterase 1 (TDP1): qHTS in cells in absence of CPT. Potency, µM (series often up to 46.2 µM), inactives show top-dose activity change, negative = growth inhibition, hits mostly inhibitors. 420,000 compounds, 15% hits. DT40 Tdp1-/- hTDP1 cells, no CPT, ATP luminescence, 48 h; note: potency is the fitted concentration of half-maximal effect; nearly all actives have a fitted effect of over 55% in size
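Cells were dispensed at 400 per well, compounds added by pin tool, plates incubated ≥48 hr at 37 °C, then CellTiter-Glo added for 30 min at room temperature before luminescence reading. Line: DT40 Tdp1-/- complemented with hTDP1; camptothecin omitted.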
HT1080NT lethal – qHTS for induction of synthetic lethality in tumor cells producing 2HG: qHTS for the HT-1080-NT fibrosarcoma cell line; Potency, µM (titrated, usually from 46.1 µM), for inactives: at the highest dose activity, negative = less viability, most hits filed as cytotoxic; HT-1080-NT fibrosarcoma viability, CellTiter-Glo ATP luminescence, 48 h; 360,000 compounds, 1.6% hits; AID 686970, 2013;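 note: NT is the 2HG producing partner of a matched IDH1 knockdown line; potency is the fitted concentration of half-maximal effect; 0% = DMSO-treated cells and -100% = media-only wells without cells; nearly all actives have a fitted effect of over 55% in size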
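Viability of the 2HG-overproducing fibrosarcoma line after 48 hours of compound exposure at 37 degrees C was determined by luminescence with CellTiter-Glo, and concentration-effect curves were then fitted and categorized.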
DT40 TDP1 CPT – qHTS for Inhibitors of human tyrosyl-DNA phosphodiesterase 1 (TDP1): qHTS in cells in presence of CPT; 420,000 compounds, 12% hits; Potency, µM (top dose mostly 46.2 µM), without a hit: top-dose activity change, negative = growth inhibition, usual class: inhibitors; chicken DT40 Tdp1-/-;hTDP1 cells + 20 nM CPT, ATP luminescence, 48 h; note: potency is the fitted concentration of half-maximal effect; nearly all actives have a fitted effect of over 55% in size
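Chicken DT40 Tdp1-/- cells complemented with human TDP1, 400 cells/well, exposed to compounds plus 20 nM camptothecin for at least 48 h at 37 C; viability read as ATP content by CellTiter-Glo luminescence.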
HT1080 IDH1KD tx – qHTS for induction of synthetic lethality in tumor cells producing 2HG: qHTS for the HT-1080-IDH1KD cell line; HT-1080 IDH1 knockdown viability, ATP luminescence, 48 h; Potency, µM (titrated, usually from 46.1 µM), for the others: at the highest dose activity, negative = toxicity, usual class: cytotoxic; 360,000 compounds, 2% hits;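 note: potency is the fitted concentration of half-maximal effect; 0% = DMSO wells and -100% = cell-free medium wells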
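Viability of IDH1-knockdown HT-1080 fibrosarcoma cells was assessed by CellTiter-Glo after 48 h at 37 °C with titrated compound; concentration-effect curves were classified by fit quality and response size.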
IL-1B inflam inh – qHTS for Inhibitors of Inflammasome Signaling: IL-1-beta AlphaLISA Primary Screen. THP-1 LPS/ATP IL-1B secretion, AlphaLISA, 16 h; hits give low values. activity change, % at 57.5 µM. 360,000 compounds, 4.7% hits. AID 743279, 2014; in the data active = activity change below about -50%; inconclusive = mostly about -30% to -49%
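THP-1 cells pretreated 1 hr with compounds (up to 57.5 uM final), then stimulated with LPS (250 ng/mL final) plus ATP (1.25 mM final); secreted IL-1B measured by AlphaLISA after 16 hr, decreased signal indicating inhibition.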
Numbers without * were called inactive; ? = inconclusive; · = not tested or not shown; [ ] = remark or other dose. Unless noted, calls come from the whole dose curve; as a rule, active = well fitted curve in the direction sought with a large enough effect; inconclusive = small, poorly fitted or top-dose-only effect, or another doubt; inactive = no such curve, though single readings can be large; an effect the other way counts as inactive or inconclusive. Unless noted, % is set by controls: 0 for no effect and ±100 for the full control effect.

SMILES	12-LOX inh	DT40 TDP1 no CPT	HT1080NT lethal	DT40 TDP1 CPT	HT1080 IDH1KD tx	IL-1B inflam inh
COc1ccc(Nc2nc(OC)nc(OC)n2)cc1	25%	-5%	18%	1%	3%	3
CCCCCCCCOc1ccc(OC(=O)c2ccncc2)cc1	20%	·	·	·	·	·
COc1ccc(-c2csc(N(CC3CCCO3)C(=O)c3ccccc3)n2)cc1 (configuration not stated)	-16%	?	-23%	?	-22%	26
Cn1c(CSCc2ccc(F)cc2)nnc1SCC(=O)Nc1nccs1	0%	13µM*	-27%	10µM*	-2%	14
CNC(C)c1cccs1 (configuration not stated)	-22%	·	·	·	·	·
Cc1ccsc1CN(C)Cc1ccccc1	24%	·	·	·	·	·
CC(NC(=O)CCC1CCCO1)C1CCCO1 (configuration not stated)	-14%	·	·	·	·	·
O=C(NCCc1ccc(Cl)cc1)c1ccc(CS(=O)Cc2ccc(Cl)cc2)o1 (configuration not stated)	0%	-19%	-14%	?	-30%	?
CN1CCN(C(=S)c2ccc(OCC(=O)Nc3cccc(C(F)(F)F)c3)cc2)CC1	-7%	9.2µM*	-18%	21µM*	-20%	?
COc1cccc(/C=N/N2CCN(c3ccncc3S(=O)(=O)N3CCCCC3)CC2)c1	-3%	2.6µM*	18%	?	16%	-12
O=C(c1ccco1)N1CCN(C(=O)c2cccn3c(=O)c4c5c(sc4nc23)CCCC5)CC1	4%	?	-2%	?	-2%	-25
CCCCCn1cnc2c(sc3nc4c(cc32)CSC(C)(C)C4)c1=O	-20%	10µM*	-9%	?	-2%	9
Cc1ccccc1CS(=O)(=O)Cc1ccc(C(=O)NCc2ccc(F)cc2)o1	-6%	16µM*	·	?	·	·
COc1cc(CNn2c(C)n[nH]c2=S)cc(Cl)c1OCc1ccccc1	20µM*	-12%	?	-23%	0%	3
CCOc1ccc(N(C)C(=O)C2CCN(S(=O)(=O)c3c(C)noc3/C=C/c3ccc(C)cc3)CC2)cc1	-28%	5.8µM*	·	4.1µM*	·	·
CC[n+]1c(/C=C2\C=C(C)CC(C)(C)C2)sc2ccccc21	?	2.3µM*	?	0.65µM*	?	-60*
CC(=O)Nc1sc2c(c1CN1CCN(c3ccc(F)cc3)CC1)CCCC2	?	15µM*	-21%	?	-28%	-10
COc1cc2c(cc1OC)C(CNC(=O)CC(C)C)N(C(=O)Nc1ccccc1)CC2 (configuration not stated)	-3%	·	·	·	·	·
COc1ccccc1/C=C/C=C(\C#N)C(=O)NC(C)c1ccccc1 (configuration not stated)	-23%	21µM*	?	-27%	?	-94*
O=C1NC(c2ccc(Br)cc2)Nc2ccccc21 (configuration not stated)	?	3.7µM*	5.8µM*	6.5µM*	12µM*	51
COc1cc(C(=O)N(C)Cc2nc3ccccc3c(=O)[nH]2)cc(Cl)c1OCC(N)=O	3%	·	·	·	·	·
NC(=S)N/N=C/c1ccccc1	?	-23%	6%	-2%	-1%	15
CCNC(=O)C1(C)CCN(Cc2ccc(OC(F)(F)F)cc2)C1 (configuration not stated)	-11%	-26%	13%	-24%	11%	0
N#C/C(=C/c1ccc(N2CCCCCC2)o1)c1ccc(Cl)cc1	·	18µM*	5.6µM*	15µM*	2.2µM*	-102*
CCNc1nccc(N2CCC(CC(=O)NCCCOC)CC2)n1	-4%	·	·	·	·	·
SMILES	12-LOX inh	DT40 TDP1 no CPT	HT1080NT lethal	DT40 TDP1 CPT	HT1080 IDH1KD tx	IL-1B inflam inh
O=S(=O)(O)c1cccc2cccc(Nc3ccccc3)c12	40µM*	30%	-2%	-3%	3%	24
CCCCCn1nc(C(=O)Nc2cccc(OC)c2)c2ccccc2c1=O	5%	·	·	·	·	·
COc1ccc(C(=O)N2CCc3ccc(C(=O)NCc4cccc(C)c4)cc32)cc1	-2%	·	·	·	·	·
COc1ccc(-c2nc3scc(CCNS(=O)(=O)c4c(C)noc4C)n3n2)cc1OC	-20%	?	·	-21%	·	·
Cn1nc(C(C)(C)C)cc1C(=O)NCc1cc(F)cc2c1OCOC2	424%	3.7µM*	?	9.2µM*	10µM*	6
Cc1ccc(C(C)C)c(OCc2ccc(C(=O)N/N=C/c3ccc(C(=O)O)cc3)cc2)c1	-1%	?	0%	?	3%	15
Cc1nnc(SCCn2c(N3CCN(Cc4ccccc4)CC3)nc3c2c(=O)[nH]c(=O)n3C)s1	0%	-20%	-4%	-4%	2%	15
CN(CC(=O)N1CCCC1)c1nc(-c2ccsc2)nc2ccccc12	6%	·	·	·	·	·
N#Cc1nc(-c2ccccc2)oc1N1CCN(Cc2ccccc2)CC1	-11%	·	·	·	·	·
COc1ccc(CN(C(=O)c2ccc(OCC(C)C)cc2)C2CCS(=O)(=O)C2)cc1 (configuration not stated)	-22%	?	·	12µM*	·	·
COc1cc2ncc(-c3ccccc3)nc2cc1OC	-6%	25µM*	·	21µM*	·	·
C[N+](C)(C)CCOC(=O)C1(c2ccccc2)CCCC1	154%	-27%	0%	-29%	5%	-8
O=C(NC1CCCC1)C1C(c2ccc(C(F)(F)F)cc2)=Nc2ccccc2N1C(=O)c1ccco1 (configuration not stated)	-24%	?	?	16µM*	?	9
CCC(=O)Nc1ccccc1-c1nc2ccccc2n(C(C)C(=O)Nc2ccc(OC)cc2)c1=O (configuration not stated)	-27%	15µM*	·	?	·	·
CCOc1ccc2nc(SC3CC(=O)N(c4ccc(OC)cc4OC)C3=O)sc2c1 (configuration not stated)	-11%	3.3µM*	?	4.6µM*	?	29
O=[N+]([O-])c1cc([N+](=O)[O-])c(Oc2cc(F)cc(F)c2)cc1NN1CCCCC1	9%	-24%	2%	18µM*	5%	21
